Results published in PubChem BioAssay (NCI).
Several values for one entry are separate records, joined by “and”; a condition that tells them apart may be missing. Equal values may be shown once. This is part of a sample that, as a whole, favours compounds with a hit. Of some 79,000 tested, about 15% had one in any assay. Some compounds were tested as several samples or in several runs, with calls that do not always agree. Activity calls are given as the source filed them. No stated cut-off is given here; in the data, active means growth inhibition above about 70%; inactive means the rest.

Experiments:
[1] = NCI Yeast Anticancer Drug Screen. Data for the wt2 strain (AID 169); conditions: S. cerevisiae wt2 strain growth inhibition, stronger effect = higher value
Method in brief: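 This strain belongs to a panel of yeast strains with defined genetic alterations in DNA damage repair or cell cycle control. Compounds are applied, and growth inhibition is measured against vehicle-treated cultures.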

[2] = NCI Yeast Anticancer Drug Screen. Data for the mlh1 strain (AID 171);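 further: 0% = growth of vehicle-treated control cultures of the same strain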; conditions: S. cerevisiae mlh1 strain growth inhibition, stronger effect = higher value
Method in brief: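 Growth of the mutant yeast strain after compound exposure, expressed as inhibition relative to vehicle-only controls.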

[3] = NCI Yeast Anticancer Drug Screen. Data for the sgs1 strain (AID 173);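 further: 0% = growth of vehicle-only control cultures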; conditions: S. cerevisiae sgs1 mutant, stronger effect = higher value
Method in brief: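 Growth of a yeast strain bearing a defined genetic alteration is measured after compound treatment. Inhibition is expressed relative to vehicle-only controls.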

[4] = NCI Yeast Anticancer Drug Screen. Data for the mlh1 rad18 strain (AID 175); conditions: S. cerevisiae mlh1 rad18 strain growth inhibition, stronger effect = higher value
Method in brief: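 Read-out is yeast growth inhibition, calculated against vehicle-only controls. The compound was applied to a strain engineered with DNA damage repair alterations.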

[5] = NCI Yeast Anticancer Drug Screen. Data for the rad18 strain (AID 177); conditions: S. cerevisiae rad18 mutant growth inhibition, stronger effect = higher value
Method in brief: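 Growth of the mutant yeast strain after compound exposure, normalised to vehicle-only cultures.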

[6] = NCI Yeast Anticancer Drug Screen. Data for the rad52 strain (AID 147);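 further: 0% = growth of vehicle-treated control cultures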; conditions: S. cerevisiae rad52 mutant growth inhibition, stronger effect = higher value
Method in brief: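 Compounds are applied to a genetically defined yeast strain lacking normal DNA damage repair, and inhibition of growth is expressed relative to cultures given vehicle only.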

[7] = NCI Yeast Anticancer Drug Screen. Data for the wt1 strain (AID 149);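 further: 0% = growth of vehicle-treated wt1 cultures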; conditions: S. cerevisiae wt1 strain (SPY 50644) growth inhibition, stronger effect = higher value
Method in brief: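 Each compound is tested on wt1 yeast and the loss of growth versus vehicle gives the inhibition value.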

[8] = NCI Yeast Anticancer Drug Screen. Data for the rad50EPP+ strain (AID 151);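 further: 0% = growth of vehicle-treated control cultures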; conditions: S. cerevisiae rad50 mutant strain, stronger effect = higher value
Method in brief: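 Compounds were applied to the rad50EPP+ yeast strain, which bears a defined DNA repair alteration, and growth inhibition was determined relative to vehicle-treated cultures.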

[9] = NCI Yeast Anticancer Drug Screen. Data for the mgt1 strain (AID 153); conditions: S. cerevisiae mgt1 mutant growth inhibition, stronger effect = higher value
Method in brief: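 Strain: mgt1 yeast, one of a set carrying defined DNA damage repair or cell cycle control alterations. Compound-treated growth compared with vehicle.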

[10] = NCI Yeast Anticancer Drug Screen. Data for the rad50 strain (AID 155);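 further: 0% = growth of vehicle-only cultures of the same strain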; conditions: S. cerevisiae rad50 strain growth inhibition, stronger effect = higher value
Method in brief: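 Vehicle-treated cultures provide the reference for the growth inhibition reported for compound-exposed, repair-deficient yeast.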

[11] = NCI Yeast Anticancer Drug Screen. Data for the mec2-1 strain (AID 157); conditions: S. cerevisiae mec2-1 strain, stronger effect = higher value
Method in brief: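 Strain: mec2-1 (DNA repair/cell cycle alteration). Compound exposure, then growth measured; inhibition expressed relative to vehicle.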

[12] = NCI Yeast Anticancer Drug Screen. Data for the rad14 strain (AID 159);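 further: 0% = growth of vehicle-treated control cultures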; conditions: S. cerevisiae rad14 strain growth inhibition, stronger effect = higher value
Method in brief: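 Inhibition of growth is reported for a repair-deficient yeast mutant following compound treatment, calculated relative to cultures that received vehicle.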

[13] = NCI Yeast Anticancer Drug Screen. Data for the sgs1 mgt1 strain (AID 161);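 further: 0% = growth of cultures given vehicle only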; conditions: S. cerevisiae sgs1 mgt1 strain, stronger effect = higher value
Method in brief: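 Read-out: growth inhibition vs vehicle controls. Cells: mutant yeast strain deficient in DNA damage repair.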

[14] = NCI Yeast Anticancer Drug Screen. Data for the CLN2oe strain (AID 163);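 further: 0% = growth of vehicle-only control cultures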; conditions: S. cerevisiae CLN2oe strain, stronger effect = higher value
Method in brief: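 Growth of a genetically modified yeast strain is measured after compound exposure and compared with cultures given vehicle alone.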

[15] = NCI Yeast Anticancer Drug Screen. Data for the cln2 rad14 strain (AID 165);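 further: 0% = growth equal to vehicle treated cultures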; conditions: S. cerevisiae cln2 rad14 strain, stronger effect = higher value
Method in brief: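 Compounds are applied to the cln2 rad14 yeast strain, and growth is then compared with that of vehicle-treated cultures to give inhibition.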

[16] = NCI Yeast Anticancer Drug Screen. Data for the bub3 strain (AID 167); conditions: S. cerevisiae bub3 mutant strain, stronger effect = higher value
Method in brief: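 Mutant yeast screening strain plus compound; vehicle-treated cultures serve as the 0% inhibition reference.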

[17] = at 5.0 µM (retest, dose inferred, filed as 0.5)
[18] = at 50.0 µM (retest, dose inferred, filed as 5.0)

Measured: growth inhibition

CC(/C=C/c1ccccc1)=N\NC(N)=S
active: [4]; [18] 77% | [5]; at 100.0 µM 94%
inactive: [1]; at 1.2 µM -46% | [1]; at 3.7 µM -38% | [1]; at 11.0 µM -43% | [1]; at 33.0 µM -9% | [1]; at 100.0 µM 65% | [2]; at 1.2 µM 5% | [2]; at 3.7 µM 19% | [2]; at 11.0 µM 20% | [2]; at 33.0 µM 37% | [2]; at 100.0 µM 58% | [3]; at 1.2 µM -3% | [3]; at 3.7 µM 9% | [3]; at 11.0 µM 13% | [3]; at 33.0 µM 30% | [3]; at 100.0 µM 68% | [4]; [17] 49% | [4]; at 50.0 µM 58.8% | [5]; at 1.2 µM 9% | [5]; at 3.7 µM 11% | [5]; at 11.0 µM 33% | [5]; at 33.0 µM 67%

Oc1cccc2cc(Cl)cnc12
active: [6]; at 33.0 µM 96% | [6]; at 100.0 µM 97% | [7]; at 33.0 µM 96% | [7]; at 100.0 µM 98% | [8]; at 11.0 µM 94% | [8]; at 33.0 µM 98% | [8]; at 100.0 µM 97% | [9]; at 33.0 µM 97% | [9]; at 100.0 µM 98% | [10]; at 33.0 µM 96% | [10]; at 50.0 µM 90.7% | [10]; at 100.0 µM 97% | [11]; at 33.0 µM 97% | [11]; at 50.0 µM 92.8% | [11]; at 100.0 µM 98% | [12]; at 33.0 µM 97% | [12]; at 100.0 µM 98% | [13]; [18] 99% | [13]; at 50.0 µM 91.7% | [14]; at 33.0 µM 95% | [14]; at 100.0 µM 94% | [15]; [18] 98% | [15]; at 50.0 µM 88.7% | [16]; at 33.0 µM 96% | [16]; [18] 99% | [16]; at 50.0 µM 91.8% | [16]; at 100.0 µM 97% | [1]; at 33.0 µM 96% | [1]; at 100.0 µM 98% | [2]; at 33.0 µM 96% | [2]; at 100.0 µM 97% | [3]; at 33.0 µM 97% | [3]; at 100.0 µM 98% | [4]; at 50.0 µM 91.2% | [5]; at 33.0 µM 96% | [5]; at 100.0 µM 97%
inactive: [6]; at 1.2 µM -5% | [6]; at 3.7 µM 5% | [6]; at 11.0 µM 49% | [7]; at 1.2 µM -28% | [7]; at 3.7 µM -39% | [7]; at 11.0 µM 20% | [8]; at 1.2 µM -11% | [8]; at 3.7 µM -2% | [9]; at 1.2 µM -18% | [9]; at 3.7 µM -22% | [9]; at 11.0 µM 3% | [10]; at 1.2 µM -29% | [10]; at 3.7 µM -13% | [10]; [17] 37% | [10]; at 11.0 µM 37% | [10]; [18] 65% | [11]; at 1.2 µM -56% | [11]; at 3.7 µM -56% | [11]; [17] 38% | [11]; at 11.0 µM 6% | [11]; [18] 69% | [12]; at 1.2 µM -27% | [12]; at 3.7 µM -13% | [12]; at 11.0 µM 28% | [13]; [17] -13% | [14]; at 1.2 µM 5% | [14]; at 3.7 µM 8% | [14]; at 11.0 µM 45% | [15]; [17] 49% | [16]; at 1.2 µM -21% | [16]; at 3.7 µM -8% | [16]; [17] 55% | [16]; at 11.0 µM 20% | [1]; at 1.2 µM -31% | [1]; at 3.7 µM -26% | [1]; at 11.0 µM 1% | [2]; at 1.2 µM -22% | [2]; at 3.7 µM -42% | [2]; at 11.0 µM 3% | [3]; at 1.2 µM -47% | [3]; at 3.7 µM -43% | [3]; at 11.0 µM 46% | [4]; [17] 44% | [4]; [18] 50% | [5]; at 1.2 µM -11% | [5]; at 3.7 µM -4% | [5]; at 11.0 µM 60%

O=C(O)c1ccc(N2C(=O)C=CC2=O)cc1
30% (inactive) and 72.7% (active): [10]; at 50.0 µM
active: [6]; at 100.0 µM 74% | [10]; at 100.0 µM 80% | [5]; at 100.0 µM 72%
inactive: [6]; at 1.2 µM 1% | [6]; at 3.7 µM 7% | [6]; at 11.0 µM 8% | [6]; at 33.0 µM 27% | [7]; at 1.2 µM -3% | [7]; at 3.7 µM -2% | [7]; at 11.0 µM 1% | [7]; at 33.0 µM 10% | [7]; at 100.0 µM 53% | [8]; at 1.2 µM 2% | [8]; at 3.7 µM 5% | [8]; at 11.0 µM 8% | [8]; at 33.0 µM 22% | [8]; at 100.0 µM 40% | [9]; at 1.2 µM 1% | [9]; at 3.7 µM 1% | [9]; at 11.0 µM 3% | [9]; at 33.0 µM 18% | [9]; at 100.0 µM 62% | [10]; at 1.2 µM 3% | [10]; at 3.7 µM 11% | [10]; [17] -8% and 7% | [10]; at 11.0 µM 14% | [10]; at 33.0 µM 33% | [10]; [18] 44% and 25% | [11]; at 1.2 µM -7% | [11]; at 3.7 µM -4% | [11]; [17] 5% and 7% | [11]; at 11.0 µM 0% | [11]; at 33.0 µM 21% | [11]; [18] 15% and 24% | [11]; at 50.0 µM 17.6% and 32.5% | [11]; at 100.0 µM 56% | [12]; at 1.2 µM -3% | [12]; at 3.7 µM -6% | [12]; at 11.0 µM 3% | [12]; at 33.0 µM 12% | [12]; at 100.0 µM 38% | [13]; [17] 9% and 8% | [13]; [18] 56% and 22% | [13]; at 50.0 µM 11.9% and 59.4% | [14]; at 1.2 µM 1% | [14]; at 3.7 µM 4% | [14]; at 11.0 µM 6% | [14]; at 33.0 µM 18% | [14]; at 100.0 µM 39% | [15]; [17] -35% and 5% | [15]; [18] -2% and 6% | [15]; at 50.0 µM 43.3% and 26.8% | [16]; at 1.2 µM -7% | [16]; at 3.7 µM -23% | [16]; [17] -13% and -1% | [16]; at 11.0 µM -3% | [16]; at 33.0 µM 4% | [16]; [18] 10% and -10% | [16]; at 50.0 µM -2.9% and -0.2% | [16]; at 100.0 µM 39% | [1]; at 1.2 µM -2% | [1]; at 3.7 µM -1% | [1]; at 11.0 µM 5% | [1]; at 33.0 µM 22% | [1]; at 100.0 µM 68% | [2]; at 1.2 µM -2% | [2]; at 3.7 µM 5% | [2]; at 11.0 µM 10% | [2]; at 33.0 µM 25% | [2]; at 100.0 µM 61% | [3]; at 1.2 µM 0% | [3]; at 3.7 µM 4% | [3]; at 11.0 µM 14% | [3]; at 33.0 µM 31% | [3]; at 100.0 µM 67% | [4]; [17] -6% and 4% | [4]; [18] 41% and 20% | [4]; at 50.0 µM 20.1% and 27.3% | [5]; at 1.2 µM 1% | [5]; at 3.7 µM 3% | [5]; at 11.0 µM 4% | [5]; at 33.0 µM 22%
